# According to PubChem BioAssay (Tox21):
# “And” between values parts separate entries of the source, which are not always exact repeats. Equal entries are not always repeated. Results filed as inconclusive are left out. Entries that show only a call come without a potency. A structure can be active in one record and inactive in another. The source made the active and inactive calls. Unless noted, calls follow the shape of the dose curve; as a rule, active = well fitted curve in the direction sought with a large enough effect in the repeat runs; inconclusive = weak or mixed curves; inactive = no such curve, though single readings can be large; an effect the other way counts as inactive or inconclusive.
# Experiments:
# [1] = qHTS assay to identify small molecule antagonists of the estrogen receptor alpha (ER-alpha) signaling pathway using the BG1 cell line - cell viability counter screen (AID 743081); settings: BG1Luc4E2 viability, CellTiter-Fluor, 22 h; series mostly up to 70.3 µM;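 also: compound given together with 17beta-estradiol as the ER stimulus; nearly all actives have a fitted effect of over 45% in size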; also: potency is read from the fitted curve at half-maximal effect
# Aromatase (Homo sapiens) = Aromatase (Homo sapiens) (UniProt P11511); assay: qHTS assay to identify aromatase inhibitors (AID 743083); settings: MCF-7 aro ERE, testosterone-driven ERE luciferase, 24 h; series mostly up to 70.3 µM; also: nearly all actives have a fitted effect of over 55% in size; also: potency is read from the fitted curve at half-maximal effect
# [2] = qHTS assay to identify aromatase inhibitors - cell viability counter screen (AID 743084); settings: MCF-7 aro ERE viability, CellTiter-Fluor, 24 h; series mostly up to 70.3 µM;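 also: cells stimulated with testosterone during compound exposure; nearly all actives have a fitted effect of over 55% in size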; also: potency is read from the fitted curve at half-maximal effect
# [3] = target: Aryl hydrocarbon receptor (Homo sapiens) (UniProt P35869); assay: qHTS assay to identify small molecule that activate the aryl hydrocarbon receptor (AhR) signaling pathway (AID 743085); settings: HepG2 AhR-luc (HG2L7.5c1), luciferase, 24 h; series mostly up to 70.3 µM; also: nearly all actives have a fitted effect of over 15% in size; also: potency is read from the fitted curve at half-maximal effect;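 as to activation: HG2L7.5c1 human HepG2 liver cells with stably integrated DRE-driven firefly reporter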
# Summary of the method: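 Measured in HG2L7.5c1 cells: CellTiter-Fluor signal (30 min incubation, 37C) for viability, then luciferase luminescence (30 min, room temperature). Compound contact time was 24 h at 37C, following a 5 h pre-incubation.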
# [4] = qHTS assay to identify small molecule that activate the aryl hydrocarbon receptor (AhR) signaling pathway - cell viability counter screen (AID 743086); settings: HepG2-AhR-luc viability, CellTiter-Fluor, 24 h; series mostly up to 70.3 µM; also: nearly all actives have a fitted effect of over 45% in size; also: potency is read from the fitted curve at half-maximal effect
# Summary of the method: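 HepG2-AhR-luc (HG2L7.5c1) cells, 4000/well, were preincubated 5 h at 37C, exposed to compound in qHTS format for 24 hr at 37C, then given CellTiter-Fluor for 30 min; viability was read as fluorescence in the reporter wells.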
# [5] = qHTS assay for small molecule agonists of the antioxidant response element (ARE) signaling pathway (AID 743202; active = well fitted activation curve with a large enough effect in the signal ratio in the repeat runs, not every such curve was filed as active; the % refers to the signal ratio; also: potency is read from the fitted curve at half-maximal effect); settings: HepG2 ARE-bla reporter, beta-lactamase FRET, 16 h; series mostly up to 73.3 µM
# Summary of the method: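 Steps: seed ARE-bla HepG2 cells (2,000/well); incubate 5 h at 37 C; add compounds by pin tool; incubate 16 h at 37 C; add FRET substrate; read fluorescence after 2 h at RT.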
# [6] = qHTS assay for small molecule agonists of the antioxidant response element (ARE) signaling pathway - cell viability counter screen (AID 743203; calls by dose curve; also: nearly all actives have a fitted effect of over 55% in size; also: potency is read from the fitted curve at half-maximal effect); settings: ARE-bla HepG2 viability, CellTiter-Glo luminescence, 16 h; series mostly up to 73.3 µM
# Summary of the method: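 Measured in the same wells as the beta-lactamase ARE reporter, this read-out is CellTiter-Glo luminescence from HepG2 ARE-bla cells given compounds for 16 hrs.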
# [7] = qHTS assay for small molecule activators of the heat shock response signaling pathway - cell viability counter screen (AID 743209); settings: HSE-bla HeLa viability, CellTiter-Glo luminescence, 5 h; series mostly up to 62.6 µM; also: nearly all actives have a fitted effect of over 50% in size; also: potency is read from the fitted curve at half-maximal effect
# Summary of the method: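 Same-well multiplex: after 2.5 h room-temperature incubation with LiveBLAzer B/G substrate and fluorescence reading, CellTiter-Glo reagent was added to HSE-bla HeLa cells that had received compound for 5 h at 37 C; luminescence read after 30 min.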
# [8] = qHTS assay for small molecule activators of the heat shock response signaling pathway (AID 743210; active = well fitted activation curve with a large enough effect in the signal ratio in the repeat runs, with a control signal flat, not every such curve was filed as active; the % refers to the signal ratio; also: potency is read from the fitted curve at half-maximal effect;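 as to activation: HeLa cells with beta-lactamase reporter driven by heat shock elements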); settings: HeLa HSE-bla reporter, beta-lactamase ratio, 5 h; series mostly up to 62.6 µM
# Summary of the method: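 Activation of heat shock element-controlled beta-lactamase expression is measured in HeLa cells by LiveBLAzer FRET fluorescence, with compound exposure lasting 5 h at 37 C and substrate loading 2.5 h at room temperature.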
# [9] = qHTS assay to identify small molecule antagonists of the thyroid receptor (TR) signaling pathway (AID 743065); settings: GH3.TRE-Luc, T3-stimulated luciferase inhibition, 23.5 h; series mostly up to 70.3 µM; also: nearly all actives have a fitted effect of over 55% in size
# Summary of the method: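 GH3.TRE-Luc rat pituitary cells carrying two TR response elements driving luciferase were plated for 4 h, given compound plus 1 nM T3 (final), and incubated 23.5 h at 37 C. ONE-Glo luminescence measured reporter inhibition; CellTiter-Fluor fluorescence tracked cytotoxicity.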
# [10] = tested on: thyroid hormone receptor (rat, GH3 cells); assay: qHTS assay to identify small molecule agonists of the thyroid receptor (TR) signaling pathway (AID 743066; calls by dose curve); settings: GH3.TRE-Luc cells, TR agonist luciferase, 24 h; series mostly up to 83.9 µM
# [11] = target: Estrogen receptor (Homo sapiens) (UniProt P03372); assay: qHTS assay to identify small molecule antagonists of the estrogen receptor alpha (ER-alpha) signaling pathway (AID 743069; active = well fitted curve in the direction sought with a large enough effect in the signal ratio in the repeat runs, not every such curve was filed as active; the % refers to the signal ratio); settings: HEK293 ER-alpha-UAS-bla, beta-lactamase ratio, antagonist mode; series mostly up to 69.4 µM
# Summary of the method: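 Screening used a UAS-driven beta-lactamase reporter integrated into HEK293 cells expressing ER-alpha, stimulated with 17beta-estradiol alongside test compounds over 18 hr at 37C; signal came from LiveBLAzer B/G FRET fluorescence.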
# [12] = qHTS assay to identify small molecule antagonists of the estrogen receptor alpha (ER-alpha) signaling pathway - cell viability counter screen (AID 743074; calls by dose curve; also: nearly all actives have a fitted effect of over 45% in size; also: potency is read from the fitted curve at half-maximal effect); settings: ERalpha-bla HEK293 viability, CellTiter-Glo luminescence, 18 h; series mostly up to 69.4 µM
# [13] = target: Estrogen receptor (Homo sapiens) (UniProt P03372); assay: qHTS assay to identify small molecule agonists of the estrogen receptor alpha (ER-alpha) signaling pathway (AID 743075; calls by dose curve); settings: HEK293 ER-alpha-UAS-bla, beta-lactamase FRET ratio, 18 h; series mostly up to 70.1 µM
# [14] = target: Estrogen receptor (Homo sapiens) (UniProt P03372); assay: qHTS assay to identify small molecule agonists of the estrogen receptor alpha (ER-alpha) signaling pathway using the BG1 cell line (AID 743079); settings: BG1Luc4E2 cells, ERE-luciferase agonist, 22 h; series mostly up to 70.3 µM; also: nearly all actives have a fitted effect of over 20% in size
# [15] = qHTS assay to identify small molecule antagonists of the estrogen receptor alpha (ER-alpha) signaling pathway using the BG1 cell line (AID 743080; calls by dose curve;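 also: BG1 cells stimulated with 17beta-estradiol alongside compound; nearly all actives have a fitted effect of over 25% in size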); settings: BG1Luc4E2 ERE-luciferase antagonist mode, luminescence; series mostly up to 70.3 µM
# Summary of the method: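 Readout is ONE-Glo luminescence, taken 30 min at room temperature after reagent addition, preceded by a CellTiter-Fluor viability read; BG1-Luc-4E2 cells had received compound and 17beta-estradiol for 21.5 h at 37 C.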
# [16] = target: Peroxisome proliferator-activated receptor gamma (Homo sapiens) (UniProt P37231); assay: qHTS assay to identify small molecule antagonists of the peroxisome proliferator-activated receptor gamma (PPARg) signaling pathway (AID 743191; calls by dose curve; also: nearly all actives have a fitted effect of over 30% in size); settings: HEK293H PPARg-UAS-bla, beta-lactamase ratio, antagonist, 17 h; series mostly up to 62.6 µM
# Summary of the method: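 GeneBLAzer PPARg UAS-bla HEK293H cells carrying a UAS-driven beta-lactamase reporter were plated at 3000 cells/well, preincubated 5 h at 37C, then given compound for 17 h at 37C; LiveBLAzer B/G FRET substrate was read after 1 h at room temperature.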
# [17] = qHTS assay to identify small molecule antagonists of the peroxisome proliferator-activated receptor gamma (PPARg) signaling pathway - cell viability counter screen (AID 743194); settings: PPARg-bla HEK293H viability, CellTiter-Glo luminescence, 17 h, co-treated with 50 nM rosiglitazone; series mostly up to 62.6 µM; also: nearly all actives have a fitted effect of over 55% in size
# Summary of the method: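 PPARg-UAS-bla HEK293H cells were plated, rested 5 h at 37 C, then treated with compounds plus rosiglitazone (50 nM final) for 17 h at 37 C; viability was then read by CellTiter-Glo luminescence after 30 min at room temperature.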
# [18] = target: Peroxisome proliferator-activated receptor gamma (Homo sapiens) (UniProt P37231); assay: qHTS assay to identify small molecule agonists of the peroxisome proliferator-activated receptor gamma (PPARg) signaling pathway (AID 743094; active = well fitted activation curve with a large enough effect in the signal ratio in the repeat runs, not every such curve was filed as active; the % refers to the signal ratio); settings: HEK293H PPARg-UAS-bla, beta-lactamase FRET ratio, 17 h; series mostly up to 57 µM
# Summary of the method: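 Cell-based bla reporter, HEK293H background, PPARg-driven UAS. Pre-incubation 5 h, 37C, 5% CO2. Compound 17 h, 37C. Substrate 1 h RT; fluorescence.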
# [19] = qHTS assay to identify small molecule antagonists of the thyroid receptor (TR) signaling pathway - cell viability counter screen (AID 743064); settings: GH3.TRE-Luc viability, CellTiter-Fluor, 24 h; series mostly up to 70.3 µM; also: potency is read from the fitted curve at half-maximal effect; nearly all actives have a fitted effect of over 50% in size
# Summary of the method: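 Counter screen for cytotoxicity: compound plus T3 (1 nM final) on GH3.TRE-Luc cells, 23.5 h at 37 °C, then fluorescence viability readout with CellTiter-Fluor.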
# Chain of Aromatase (Homo sapiens) (P11511 whole entry, looked up): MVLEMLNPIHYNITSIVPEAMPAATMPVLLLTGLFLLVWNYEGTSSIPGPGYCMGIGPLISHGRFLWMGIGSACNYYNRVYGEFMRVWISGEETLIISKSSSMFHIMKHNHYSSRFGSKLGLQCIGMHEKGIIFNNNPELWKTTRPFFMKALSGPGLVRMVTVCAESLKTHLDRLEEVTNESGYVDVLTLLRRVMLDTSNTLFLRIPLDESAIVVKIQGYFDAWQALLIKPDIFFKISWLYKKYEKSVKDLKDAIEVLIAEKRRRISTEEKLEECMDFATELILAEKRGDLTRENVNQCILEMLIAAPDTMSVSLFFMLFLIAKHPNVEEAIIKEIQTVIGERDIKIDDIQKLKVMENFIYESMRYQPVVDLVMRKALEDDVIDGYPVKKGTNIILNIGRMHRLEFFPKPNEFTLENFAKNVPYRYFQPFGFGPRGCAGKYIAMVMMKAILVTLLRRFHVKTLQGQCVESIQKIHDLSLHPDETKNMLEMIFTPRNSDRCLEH
# Chain of Aryl hydrocarbon receptor (Homo sapiens) (P35869 whole entry, looked up): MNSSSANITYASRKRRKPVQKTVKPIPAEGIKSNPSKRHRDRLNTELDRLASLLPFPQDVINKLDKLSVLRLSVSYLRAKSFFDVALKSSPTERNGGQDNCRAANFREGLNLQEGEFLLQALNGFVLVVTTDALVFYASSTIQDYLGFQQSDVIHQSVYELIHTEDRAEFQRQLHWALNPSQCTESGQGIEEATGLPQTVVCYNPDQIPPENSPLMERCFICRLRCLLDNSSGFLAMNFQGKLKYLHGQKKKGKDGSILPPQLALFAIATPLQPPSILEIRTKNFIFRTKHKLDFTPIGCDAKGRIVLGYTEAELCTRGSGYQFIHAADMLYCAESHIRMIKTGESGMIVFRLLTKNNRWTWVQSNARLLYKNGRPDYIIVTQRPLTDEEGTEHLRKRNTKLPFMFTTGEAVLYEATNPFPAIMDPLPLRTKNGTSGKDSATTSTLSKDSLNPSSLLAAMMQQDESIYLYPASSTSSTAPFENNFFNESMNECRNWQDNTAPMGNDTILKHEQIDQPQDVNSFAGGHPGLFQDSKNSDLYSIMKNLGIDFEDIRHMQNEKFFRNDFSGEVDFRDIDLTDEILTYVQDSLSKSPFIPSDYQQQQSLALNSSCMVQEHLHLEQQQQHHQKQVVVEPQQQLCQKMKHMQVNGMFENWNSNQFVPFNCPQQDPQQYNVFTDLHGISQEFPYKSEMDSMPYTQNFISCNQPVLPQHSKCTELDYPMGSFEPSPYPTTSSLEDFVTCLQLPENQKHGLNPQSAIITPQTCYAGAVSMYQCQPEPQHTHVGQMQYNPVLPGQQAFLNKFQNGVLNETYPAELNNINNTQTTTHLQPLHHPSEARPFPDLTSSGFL
# Chain of Peroxisome proliferator-activated receptor gamma (Homo sapiens) (P37231 whole entry, looked up): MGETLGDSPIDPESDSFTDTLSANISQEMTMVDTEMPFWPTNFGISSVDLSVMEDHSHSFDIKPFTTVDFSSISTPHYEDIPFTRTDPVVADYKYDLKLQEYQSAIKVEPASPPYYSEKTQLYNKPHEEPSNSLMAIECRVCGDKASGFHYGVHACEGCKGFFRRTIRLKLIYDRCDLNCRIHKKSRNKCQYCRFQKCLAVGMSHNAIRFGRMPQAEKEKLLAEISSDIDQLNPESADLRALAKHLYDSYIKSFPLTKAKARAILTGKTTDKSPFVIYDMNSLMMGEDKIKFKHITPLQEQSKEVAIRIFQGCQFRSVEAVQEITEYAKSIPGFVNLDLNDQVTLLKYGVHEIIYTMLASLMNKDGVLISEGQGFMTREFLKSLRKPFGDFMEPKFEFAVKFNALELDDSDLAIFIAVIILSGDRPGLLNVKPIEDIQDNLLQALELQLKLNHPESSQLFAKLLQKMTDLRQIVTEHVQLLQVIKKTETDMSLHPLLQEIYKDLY
# Chain of Estrogen receptor (Homo sapiens) (P03372 whole entry, looked up): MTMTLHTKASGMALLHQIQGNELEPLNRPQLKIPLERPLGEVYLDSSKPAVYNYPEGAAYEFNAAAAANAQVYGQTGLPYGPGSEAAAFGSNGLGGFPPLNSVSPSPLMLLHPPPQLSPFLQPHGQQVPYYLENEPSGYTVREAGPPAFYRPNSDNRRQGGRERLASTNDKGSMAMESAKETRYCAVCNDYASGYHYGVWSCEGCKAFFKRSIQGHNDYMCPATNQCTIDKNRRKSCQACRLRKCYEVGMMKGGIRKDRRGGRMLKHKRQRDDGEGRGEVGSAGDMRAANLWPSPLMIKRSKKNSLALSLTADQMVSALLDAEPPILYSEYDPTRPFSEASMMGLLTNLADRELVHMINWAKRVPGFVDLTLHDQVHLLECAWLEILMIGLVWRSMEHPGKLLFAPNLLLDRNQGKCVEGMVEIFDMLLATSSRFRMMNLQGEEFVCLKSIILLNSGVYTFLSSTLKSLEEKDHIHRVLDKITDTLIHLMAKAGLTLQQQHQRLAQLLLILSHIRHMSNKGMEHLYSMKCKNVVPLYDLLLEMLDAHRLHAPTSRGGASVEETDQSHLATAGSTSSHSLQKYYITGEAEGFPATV
SMILES,Potency [1],Potency (Aromatase (Homo sapiens)),Potency [2],Potency [3],Potency [4],Potency [5],Potency [6],Potency [7],Potency [8],Potency [9],Potency [10],Potency [11],Potency [12],Potency [13],Potency [14],Potency [15],Potency [16],Potency [17],Potency [18],Potency [19]
N[C@@H]1CONC1=O,inactive,inactive,inactive,inactive,inactive,inactive,inactive,inactive,inactive,–,–,–,–,–,–,–,–,–,–,–
CCC[C@H](N[C@@H](C)C(=O)N1[C@H](C(=O)O)C[C@@H]2CCCC[C@@H]21)C(=O)OCC,–,inactive,inactive,inactive,inactive,inactive,inactive,inactive,inactive,inactive,inactive,inactive,inactive,inactive,inactive,inactive,inactive,inactive,–,–
CC(COc1ccccc1)N(CCCl)Cc1ccccc1 (stereo unspecified),inactive,inactive,inactive,–,inactive,–,61.1 µM (active) and inactive,inactive,–,–,–,–,inactive,–,–,–,inactive,–,–,–
CCN(CC)c1ccc2c(C)cc(=O)oc2c1,–,inactive,–,–,–,–,inactive,inactive,31.1 µM (active),–,inactive,–,49.4 µM (active) and inactive,–,inactive,inactive,–,–,–,–
CC(=O)CC(=O)Nc1ccc2[nH]c(=O)[nH]c2c1,inactive,inactive,inactive,inactive,inactive,inactive,inactive,inactive,inactive,–,inactive,inactive,inactive,inactive,inactive,inactive,inactive,–,inactive,–
NC(=Nc1ccccc1)Nc1ccccc1,–,21.1 µM (active),inactive,inactive and 19.3 µM (active),6.11 µM (active),–,–,inactive,inactive,–,inactive,inactive,inactive,inactive,–,–,inactive,–,–,–
Nc1ccc(O)cc1,inactive and 63.5 µM (active),inactive and 31.8 µM (active),54.5 µM (active) and 31.8 µM (active),–,54.5 µM (active) and 50.4 µM (active),29.8 µM (active),12.7 µM (active) and inactive,25.5 µM (active) and inactive,inactive,–,–,–,inactive,inactive,inactive,inactive,inactive,inactive,inactive,8.41 µM (active) and 17.2 µM (active) and 14.2 µM (active)
